{"source": "PubChem BioAssay (NCI)", "note": "Where “and” joins values, the source holds several entries; their conditions need not be identical. Identical values can stand only once. This is part of a sample that, as a whole, favours compounds with a hit. Of some 83,000 tested, about 20% had one in any assay.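 Step 1: grow cells in 96-well plates. Step 2: add test compound at a single concentration. Step 3: incubate 48 h. Step 4: record percent growth.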 Calls of active or inactive are those of the source. Rule for the calls: active = growth percent below 10; inactive = the rest.", "data": [{"system": "MDA-MB-468 breast", "experiment": "NCI-60 one-dose screen, 48 h (100 = growth as untreated, 0 = no growth, -100 = all killed)", "details": "10 µM unless noted", "values": [{"compound": "O=C(/C=C/C12c3ccccc3C(c3ccccc31)C1C(=O)N(c3ccccc3)C(=O)C12)c1ccc(Cl)cc1", "note": "(stereo not given)", "growth": "3.08% (active)"}, {"compound": "Cn1nc(C(F)(F)F)c(-c2ccc(Cl)c(C(F)(F)F)c2)c1-c1ccc(OCc2ccc(Cl)cc2)cc1O", "growth": "-18.7% (active)"}, {"compound": "O=C1c2cccc3c(-c4ccc5c(c4)ncn5C4CCCCC4)ccc(c23)C(=O)N1c1nc2ccccc2s1", "growth": "92% (inactive)"}, {"compound": "Fc1cc2c(cc1Cl)N(c1ncnc3ccc(-c4cnc5[nH]ncc5c4)cc13)CC2", "growth": "49.5% (inactive)"}, {"compound": "Cc1ccc(-c2onc3c(=O)[nH]nc(-c4ccccc4)c23)cc1", "growth": "29.5% (inactive)"}, {"compound": "Cc1ccc(Cl)cc1N1CCN(C(=O)[C@@H]2C[C@@H]2c2ccc(F)cc2)CC1", "growth": "75.3% (inactive)"}, {"compound": "Fc1ccccc1Nc1n[nH]c(=S)s1", "growth": "106% (inactive)"}, {"compound": "c1cc[n+](Cc2c3ccccc3cc3c2ccc2ccccc23)cc1", "growth": "-40.5% (active)"}, {"compound": "C=C1CCC2(C#N)[C@H]3[C@H](CC[C@@H]2C)[C@@H](C)C[C@@H](CC(C)(C)NC(=O)CN2CCC2=O)[C@H]13", "note": "(stereo not given in full)", "growth": "58% (inactive)"}, {"compound": "O=C(Nc1ccc(I)cc1F)c1cc(F)ccc1O", "growth": "-3.61% (active)"}, {"compound": "N=c1ccc2nc3c(cc(N)c4ccccc43)oc-2c1", "growth": "-78.4% (active)"}, {"compound": "CCN(CC)CCNc1ccc([N+](=O)[O-])c2sc3cc(Cl)ccc3c(=O)c12", "growth": "92.6% (inactive)"}, {"compound": "O=C(/C=C/c1ccccc1)c1ccc2ccccc2c1", "growth": "47.8% (inactive)"}, {"compound": "CCc1c(C(=O)N[C@@H]2c3cc(Cl)ccc3CC[C@@H]2O)[nH]c(C)c1C(C)=O", "growth": "94.1% (inactive)"}, {"compound": "CC1(c2ccc(Cl)cc2)OC(=O)CC(=O)O1", "growth": "109% (inactive)"}, {"compound": "c1ccc(-c2cn3nc(-c4c[nH]c5ccccc45)sc3n2)cc1", "growth": "77.9% (inactive)"}, {"compound": "CCCCCCCCCCCCCCNc1nc(CO)ncc1-c1ccc(C(F)(F)F)cc1", "growth": "98.1% (inactive)"}, {"compound": "Nc1ncnc2c1CN(Cc1ccccc1)CC2", "growth": "112% (inactive)"}, {"compound": "CC1=C2[C@@H](CC1)[C@]1(C)O[C@@](C(C)C)(C[C@H]1OC(=O)CO)[C@H]2OC(=O)CCCc1ccccc1", "growth": "88.3% (inactive)"}, {"compound": "COC(=O)c1cc(-c2ccc(S(C)(=O)=O)cc2)[nH]c1N/N=C/c1c(Cl)cccc1Cl", "growth": "15.7% (inactive)"}, {"compound": "CCOC1=C(Cl)C(=O)C(OCC)=C(Cl)C1=O", "growth": "103% (inactive)"}, {"compound": "CC(C)N1C(=O)/C(=c2\\sc3n(c2=O)C2C(NN=3)N(C)C(=O)N2C)c2ccccc21", "note": "(stereo not given)", "growth": "37.3% (inactive)"}, {"compound": "COCCn1cc(-c2nc(-c3cn(CCOC)c4ncccc34)cs2)c2cc(F)ccc21", "growth": "-10.9% (active)"}, {"compound": "COc1ccc2oc3cc(NCCN(C)C)ccc3c(=O)c2c1", "growth": "103% (inactive) and 88.7% (inactive)"}, {"compound": "C=CC1CN2CCC1CC2C(O)c1ccnc2ccc(OC)cc12", "note": "(stereo not given)", "growth": "102% (inactive)"}, {"compound": "COc1ccc(C(=O)/C=C/c2ccccc2)cc1S(N)(=O)=O", "growth": "66.1% (inactive)"}, {"compound": "O=C(Nc1cc([N+](=O)[O-])c2[nH]c(=O)c3ccccc3c2c1)C(F)(F)F", "growth": "-15.2% (active)"}, {"compound": "NC(CO)(CO)c1ccccc1", "growth": "79.9% (inactive)"}, {"compound": "CN1C(=O)N(C)C2C1NN=c1s/c(=C\\C=C\\c3ccccc3)c(=O)n12", "note": "(stereo not given)", "growth": "13.9% (inactive)"}, {"compound": "COc1c(O)c(O)cc2c3c(oc12)CC(c1ccc2c(c1)OCO2)CC3=O", "note": "(stereo not given)", "growth": "79.9% (inactive)"}, {"compound": "N#Cc1c(NC(=O)c2ccccc2)sc2c1CCC(=O)C2", "growth": "-9.47% (active)"}, {"compound": "COc1cccc(-c2nn(-c3ccccc3)cc2-c2ccnc(NCCCNC(=O)c3ccc(F)cc3)c2)c1", "growth": "13.7% (inactive)"}, {"compound": "CCOC(=O)[C@@H](C)C[C@H](Cc1ccccc1)NC(=O)c1csc([C@@H](C[C@H](C(C)C)N(C)C(=O)[C@@H](NC(=O)[C@H]2C[C@H](O[Si](C)(C)C(C)(C)C)CCN2C)C(C)C)OC(C)=O)n1", "growth": "3.46% [9.25 µM] (active)"}, {"compound": "O=C(NCCCCNC(=O)OCc1ccc2c(Cl)cc(Cl)c(O)c2n1)OCc1ccc2c(Cl)cc(Cl)c(O)c2n1", "growth": "-5.78% (active)"}, {"compound": "CC1=C/C(O)CC(=O)Cc2nc(co2)C(=O)N2CCC=C2C(=O)OC(C(C)C)C(C)/C=C\\C(=O)NC/C=C\\1", "note": "(stereo not given)", "growth": "54.5% (inactive)"}, {"compound": "Nc1ccc(CC[C@H]2CCC/C=C/[C@@H]3C[C@H](O)C[C@H]3[C@H](O)/C=C/C(=O)O2)cc1", "growth": "-27.3% (active)"}, {"compound": "C(=N\\Nc1ncnc2sc3c(c12)CCNC3)/c1cccc2ccccc12", "growth": "72.1% (inactive)"}, {"compound": "Cc1n(Cc2ccc3ccccc3c2)c2ccccc2[n+]1Cc1ccc2ccccc2c1", "growth": "-60.8% (active)"}, {"compound": "O=c1oc2ccccc2cc1-c1cc(-c2ccc(-c3cc(-c4cc5ccccc5oc4=O)nc(-c4cc5ccccc5oc4=O)c3)cc2)cc(-c2cc3ccccc3oc2=O)n1", "growth": "84.3% (inactive)"}, {"compound": "OCCN1CCN(CC/C=C2\\c3ccccc3Sc3ccc(Cl)cc32)CC1", "growth": "-97.1% (active)"}]}]}
